According to PubChem BioAssay (NCATS):
“And” between values parts separate entries of the source, which are not always exact repeats. Equal values may be shown once. Inconclusive results are not listed. Some compounds were tested as several samples or in several runs, with calls that do not always agree. The source made the active and inactive calls. Unless noted, the call rests on the fitted dose curve.

Assays:
[1] = AP1 Signaling Pathway (AID 357; active means well fitted curve in either direction with a large enough effect, not every such curve was filed as active;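 further: ME-180 reporter cells stimulated with EGF at its EC50 level; on the % scale 0 is the no-effect control and ±100 the full control effect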); details: ME-180 (cervical carcinoma) AP-1-bla reporter, EGF-induced, beta-lactamase ratio, 5 h
Procedure, shortened: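 In this screen, ME-180 cells in Opti-MEM with 0.5% dialyzed FBS received EC50 EGF and compound titrations for 5 h. AP-1 reporter beta-lactamase was detected via CCF4 ratio, giving AC50 for positive and negative modulators.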

[2] = NFAT Signaling Pathway (AID 444; active means well fitted curve in either direction with a large enough effect, not every such curve was filed as active;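 further: carbachol stimulus at about its EC50 of 1 µM final; on the % scale 0 is the no-effect control and ±100 the full control effect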); details: Jurkat NFAT-bla M1, carbachol, beta-lactamase ratio, 5 h
Procedure, shortened: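 Jurkat cells with NFAT-driven β-lactamase reporter and co-expressed M1 receptor, stimulated with carbachol (final 1 uM, ~EC50), compound titration, 5 h at 37 °C. CCF4 loaded 1 h at RT; 460/530 nm ratio gave %activity and AC50.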

[3] = target: Cytochrome P450 1A2 (Homo sapiens) (UniProt P05177); assay: p450-cyp1a2 (AID 410); details: recombinant CYP1A2, luciferin-ME demethylation, luminescence; series mostly up to 57 µM; further: potency means the concentration at half of the fitted maximal effect;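 on activity change, negative = inhibition: -100% = full effect of reference inhibitor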
Procedure, shortened: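 Inhibition was calculated relative to 57 uM furafylline (full inhibition). The reaction used human CYP1A2 at 20nM with Luciferin-ME at its Km, 100uM, driven by an NADPH-regenerating system for 60 min at room temperature.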

[4] = Cell Viability - BJ (AID 421); details: BJ fibroblast viability, qHTS;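 further: potency means the concentration at half of the fitted maximal effect; cells exposed to compound for 40 hours at 37 °C before readout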
Procedure, shortened: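 Normal human BJ foreskin fibroblasts, 1500/well in complete medium, treated 40 hr at 37 °C. Cellular ATP by CellTiter-Glo luminescence; normalized to DMSO and 100 uM tamoxifen, AC50 from Hill fit.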

[5] = Cell Viability - Jurkat (AID 426;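 active means dose-dependent loss of cell ATP signal giving a full or clear fitted curve, ranked by lower potency value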; further: potency means the concentration at half of the fitted maximal effect); details: qHTS
Procedure, shortened: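 Seed 5000 Jurkat E6-1 cells/well; add compound; incubate 40 hr at 37 °C; add CellTiter-Glo; wait 20 min at room temperature; read luminescence. Fit concentration-response with Hill equation for AC50.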

[6] = Cell Viability - Hek293 (AID 427;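 active means compounds whose dose-response curve shows a full or clear partial loss of cell viability, called from curve shape rather than a numeric limit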;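 further: potency means the concentration at half of the fitted maximal effect; cells exposed to compound for 40 hours at 37 °C before reading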); details: qHTS
Procedure, shortened: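 HEK293 cells in complete medium were exposed to compound for 40 hr at 37 °C, then cellular ATP was read by CellTiter-Glo luminescence. Data were normalized to DMSO (basal) and 100 uM tamoxifen (100% inhibition), and AC50 came from Hill fits.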

[7] = Cell Viability - HepG2 (AID 433); details: qHTS;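 further: potency means the concentration at half of the fitted maximal effect; potency for ATP loss meaning cytotoxicity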
Procedure, shortened: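 HepG2 hepatocellular carcinoma cells (1500/well) were treated with compounds for 40 h at 37 °C in complete medium; intracellular ATP was read by CellTiter-Glo luminescence. Data were normalized to DMSO and 100 uM tamoxifen, and AC50 came from Hill fits.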

[8] = Cell Viability - MRC5 (AID 434); details: MRC5 lung fibroblast viability, qHTS;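 further: potency means the concentration at half of the fitted maximal effect; potency reflects cytotoxicity seen as loss of intracellular ATP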
Procedure, shortened: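 MRC5 normal human lung fibroblasts, 1500 cells/well, exposed to compound for 40 hr at 37 C. Cellular ATP was read by CellTiter-Glo luminescence; data normalized to DMSO and 100 uM tamoxifen, with AC50 from Hill fits.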

[9] = Cell Viability - SK-N-SH (AID 435); details: SK-N-SH neuroblastoma cell viability qHTS;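 further: potency means the concentration at half of the fitted maximal effect; compound exposure lasted 40 h at 37 °C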
Procedure, shortened: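 SK-N-SH human neuroblastoma cells (1500/well) were exposed to compounds in complete medium for 40 h at 37 °C, and intracellular ATP was then measured by CellTiter-Glo luminescence. AC50 was taken from Hill fits, normalized to DMSO and 100 uM tamoxifen.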

Sequence of Cytochrome P450 1A2 (Homo sapiens) (P05177 whole entry, looked up): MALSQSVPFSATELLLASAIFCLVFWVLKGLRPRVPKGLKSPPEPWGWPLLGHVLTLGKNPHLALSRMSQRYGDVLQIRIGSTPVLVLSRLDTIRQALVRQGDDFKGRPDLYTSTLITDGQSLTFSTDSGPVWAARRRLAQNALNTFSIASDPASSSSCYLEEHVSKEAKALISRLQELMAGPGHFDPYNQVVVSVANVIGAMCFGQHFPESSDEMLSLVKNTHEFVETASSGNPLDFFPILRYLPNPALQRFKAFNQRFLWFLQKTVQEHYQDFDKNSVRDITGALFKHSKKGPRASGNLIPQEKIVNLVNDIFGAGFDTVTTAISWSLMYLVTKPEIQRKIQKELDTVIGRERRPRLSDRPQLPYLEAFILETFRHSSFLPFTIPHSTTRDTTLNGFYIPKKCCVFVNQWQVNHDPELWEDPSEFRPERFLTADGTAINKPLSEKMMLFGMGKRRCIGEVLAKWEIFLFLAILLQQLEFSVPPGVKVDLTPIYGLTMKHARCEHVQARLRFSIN

In the case of `CO[C@@]1(NC(=O)CSCC#N)C(=O)N2C(C(=O)O)=C(CSc3nnnn3C)CS[C@@H]21`, the activity change, negative = inhibition ([1]; at 17.2 µM (top of the series)) is reported as 6.1% (inactive) and the activity change, negative = inhibition ([2]; at 17.2 µM (top of the series)) is reported as -23.9% (inactive).

In the case of `CC(C)(Oc1ccc(CCNC(=O)c2ccc(Cl)cc2)cc1)C(=O)O`, the activity change, negative = inhibition ([1]; at 17.2 µM (top of the series)) is reported as 3.65% (inactive) and 3.52% (inactive), the Potency [3] is reported as “inactive” and the activity change, negative = inhibition ([2]; at 17.2 µM (top of the series)) is reported as -9.97% (inactive) and 7.1% (inactive).

In the case of `O=C(O)CCCCCCCC(=O)O`, the Potency [3] is reported as “inactive” and the activity change, negative = inhibition ([2]; at 38 µM (top of the series)) is reported as -0.521% (inactive).

For `COCC(=O)O[C@]1(CCN(C)CCCc2nc3ccccc3[nH]2)CCc2cc(F)ccc2[C@@H]1C(C)C`, the Potency [3] was 31.6 µM (active) and the activity change, negative = inhibition ([2]; at 38 µM (top of the series)) was -15.7% (inactive).

With `CCCCOCCOCCOCc1cc2c(cc1CCC)OCO2` the Potency [4] was > 92 µM (inactive), the Potency [5] was > 92 µM (inactive) and the Potency [6] was > 92 µM (inactive). For the same compound, the Potency [7] was > 92 µM (inactive), the Potency [8] was > 92 µM (inactive) and the Potency [9] was > 92 µM (inactive).

In the case of `CC1=C(C)C(=O)C(CCCCC#CCCCC#CCO)=C(C)C1=O`, the Potency [3] is reported as 0.501 µM (active).

With `COc1cc2c(cc1OC)-c1cc(=Nc3c(C)cc(C)cc3C)n(C)c(=O)n1CC2` the activity change, negative = inhibition ([1]; at 38 µM (top of the series)) was -25.7% (inactive), the Potency [3] was “inactive” and the activity change, negative = inhibition ([2]; at 38 µM (top of the series)) was -16.6% (inactive).

For `CN(C)CCN(Cc1cccs1)c1ccccn1`, the Potency [3] was “inactive and 12.6 µM (active)”.

With `C[N+](C)(C)CCOC(=O)CCC(=O)OCC[N+](C)(C)C` the activity change, negative = inhibition ([1]; at 38 µM (top of the series)) was -1.57% (inactive), the Potency [3] was “inactive” and the activity change, negative = inhibition ([2]; at 38 µM (top of the series)) was 1.62% (inactive).

For `NC(=Nc1ccccc1)Nc1ccccc1`, the Potency [4] was > 92 µM (inactive), the Potency [5] was > 92 µM (inactive) and the Potency [6] was > 92 µM (inactive). For the same compound, the Potency [7] was > 92 µM (inactive), the Potency [8] was > 92 µM (inactive) and the Potency [9] was > 92 µM (inactive).

For `COC(=O)[C@@H](N)Cc1ccc(O)c(O)c1`, the activity change, negative = inhibition ([1]; at 38 µM (top of the series)) was 2.14% (inactive) and the activity change, negative = inhibition ([2]; at 38 µM (top of the series)) was 5.8% (inactive).

For `O=C(O)CN(CCOCCOCCN(CC(=O)O)CC(=O)O)CC(=O)O`, the activity change, negative = inhibition ([1]; at 38 µM (top of the series)) was 4.77% (inactive), the Potency [3] was “inactive” and the activity change, negative = inhibition ([2]; at 38 µM (top of the series)) was 0.822% (inactive).

For `CC(=O)OCC1=C(C(=O)O)N2C(=O)[C@@H](NC(=O)Cc3cccs3)[C@H]2SC1`, the activity change, negative = inhibition ([1]; at 17.2 µM (top of the series)) was -3.26% (inactive) and the activity change, negative = inhibition ([2]; at 17.2 µM (top of the series)) was 0.294% (inactive).

With `COC(=O)[C@H]1[C@H]2C[C@@H]3c4[nH]c5cc(OC)ccc5c4CCN3C[C@H]2C[C@@H](OC(=O)c2cc(OC)c(OC)c(OC)c2)[C@@H]1OC` the Potency [5] was 35.9 µM (active) and the Potency [9] was 46.3 µM (active).

For `COc1ccc(CN(CCN(C)C)c2ccccn2)cc1`, the Potency [3] was “inactive”, the Potency [4] was > 92 µM (inactive) and the Potency [5] was > 92 µM (inactive). The Potency [6] was > 92 µM (inactive), the Potency [7] was > 92 µM (inactive) and the Potency [8] was > 92 µM (inactive). For the same compound, the Potency [9] was > 92 µM (inactive).

With `CCc1cccc(N(C)C(N)=Nc2cccc3ccccc23)c1` the activity change, negative = inhibition ([2]; at 38 µM (top of the series)) was -9.54% (inactive).

In the case of `FC(F)(F)c1ccccc1-n1ccnc1`, the activity change, negative = inhibition ([1]; at 38 µM (top of the series)) is reported as 7.15% (inactive), the Potency [3] is reported as 2.51 µM (active) and 251 nM (active) and the activity change, negative = inhibition ([2]; at 38 µM (top of the series)) is reported as -3.5% (inactive).

With `CCN1CCc2nc(N)oc2CC1` the activity change, negative = inhibition ([1]; at 38 µM (top of the series)) was 9.25% (inactive), the Potency [3] was “inactive” and the activity change, negative = inhibition ([2]; at 38 µM (top of the series)) was -7.89% (inactive).

In the case of `COCCc1ccc(OCC(O)CNC(C)C)cc1` (configuration not stated), the activity change, negative = inhibition ([1]; at 17.2 µM (top of the series)) is reported as 3.62% (inactive) and the activity change, negative = inhibition ([2]; at 17.2 µM (top of the series)) is reported as -25.7% (inactive).

In the case of `CCCCCCCC/C=C\CCCCCCCC(=O)NCc1ccc(O)c(OC)c1`, the Potency [3] is reported as 20 µM (active).

For `Cc1nc2c([nH]1)c(=O)n(C)c(=O)n2Cc1ccco1`, the activity change, negative = inhibition ([1]; at 38 µM (top of the series)) was -6.02% (inactive) and the activity change, negative = inhibition ([2]; at 38 µM (top of the series)) was -9.82% (inactive).
